High-throughput results deposited in PubChem BioAssay by National Center for Advancing Translational Sciences (NCATS).
TDP1 cell noCPT = qHTS for Inhibitors of human tyrosyl-DNA phosphodiesterase 1 (TDP1): qHTS in cells in absence of CPT. DT40 Tdp1-/- hTDP1 cells, no CPT, ATP luminescence, 48 h. Potency, µM (top dose mostly 46.2 µM), for the others: top-dose activity change, negative = growth inhibition, usual class: inhibitors. 420,000 tested, 15% active. AID 686978, 2013; note: nearly all actives have a fitted effect of over 55% in size
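Chicken DT40 Tdp1-/- cells complemented with human TDP1, screened without camptothecin (DMSO vehicle only), 400 cells/well. Compounds pin-transferred, cells incubated at 37 °C for at least 48 hr. Growth read as ATP-dependent luminescence (CellTiter-Glo, 30 min at RT).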
VP16 counter = inhibits Gal4-VP16 luciferase reporter, ROR gamma counter-screen | Drosophila S2 Gal4-VP16 UAS-luciferase, luminescence, 20 h | Potency, µM (doses to about 53.6 µM), without a hit: at the top dose activity, negative = inhibition, actives largely listed as inhibitors | 310,000 tested, 3.5% active | AID 2546;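 note: Gal4-VP16 expression switched on by copper sulfate through the metallothionein promoter; nearly all actives have a fitted effect of over 50% in size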
RORgamma inh = blocks mouse ROR gamma transcriptional activity | P51450 | 310,000 tested, 5.4% active | AID 2551 | Potency, µM (top dose mostly 53.6 µM), inactives show at the highest dose activity change, negative = inhibition, hits mostly inhibitors | Drosophila S2 Gal4-RORgamma UAS-luciferase reporter, 20 h; note: nearly all actives have a fitted effect of over 60% in size
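Read-out: Photinus luciferase luminescence; inhibitors lower reporter signal. Insect Schneider cells with Gal4-ROR gamma fusion under metallothionein promoter, UAS reporter; 700 uM final copper sulfate induction, 20 hr, ambient temperature.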
ELG1 DNA repair = inhibitors of ELG1-dependent DNA repair in HEK293T cells. Potency, µM (highest dose often 46.1 µM), for the others: at the highest dose activity change, negative = inhibition, hits mostly inhibitors. AID 504467. HEK293T ELG1-luciferase reporter, luminescence, 16 h; DNA damage induced by 5-fluorouridine. 330,000 tested, 2.3% active; note: nearly all actives have a fitted effect of over 55% in size
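Luminescence from the luciferase reporter, measured 30 min after ONE-Glo reagent at room temperature, was the read-out. Beforehand, 2,000 cells per well were exposed for 16 hr at 37 °C to 5-fluorouridine together with compound or vehicle.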
DT40 TDP1 CPT = DT40-hTDP1 cell growth loss with CPT; chicken DT40 Tdp1-/-;hTDP1 cells + 20 nM CPT, ATP luminescence, 48 h; Potency, µM (top dose mostly 46.2 µM), for inactives: at the highest dose activity change, negative = growth inhibition, usual class: inhibitors; 420,000 tested, 12% active; AID 686979; note: nearly all actives have a fitted effect of over 55% in size
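Chicken DT40 Tdp1-/- cells complemented with human TDP1, 400 cells/well, exposed to compounds plus 20 nM camptothecin for at least 48 h at 37 C; viability read as ATP content by CellTiter-Glo luminescence.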
ALOX12 inh = inhibitors of human 12S-lipoxygenase ALOX12. P18054. purified 12hLO, xylenol orange hydroperoxide absorbance. Potency, µM (series often up to 108 µM), for the others: at the top dose activity change, negative = inhibition, actives largely listed as inhibitors. 580,000 tested, 1.1% active. AID 1671190
Target sequence (P18054 whole entry, looked up): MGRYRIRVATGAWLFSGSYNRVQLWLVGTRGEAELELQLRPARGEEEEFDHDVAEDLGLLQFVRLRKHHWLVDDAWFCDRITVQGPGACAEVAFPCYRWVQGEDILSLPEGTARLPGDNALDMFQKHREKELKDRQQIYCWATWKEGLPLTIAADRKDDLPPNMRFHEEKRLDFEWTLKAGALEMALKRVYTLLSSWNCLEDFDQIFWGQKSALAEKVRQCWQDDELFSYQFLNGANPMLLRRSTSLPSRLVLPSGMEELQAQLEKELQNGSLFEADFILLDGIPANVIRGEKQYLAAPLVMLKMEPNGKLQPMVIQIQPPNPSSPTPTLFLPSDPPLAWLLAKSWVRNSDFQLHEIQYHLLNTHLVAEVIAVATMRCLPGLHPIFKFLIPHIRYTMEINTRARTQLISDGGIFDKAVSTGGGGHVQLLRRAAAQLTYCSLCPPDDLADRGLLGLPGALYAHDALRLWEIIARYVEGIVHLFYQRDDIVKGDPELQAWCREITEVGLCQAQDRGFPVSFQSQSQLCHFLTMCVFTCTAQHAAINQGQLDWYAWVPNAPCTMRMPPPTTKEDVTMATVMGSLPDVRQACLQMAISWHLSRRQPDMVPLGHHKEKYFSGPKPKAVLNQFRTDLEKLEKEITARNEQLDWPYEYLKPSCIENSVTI
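Hydroperoxide product was detected by ferrous iron/xylenol orange as the 573 to 405 nm absorbance ratio. Arachidonic acid at 40 uM (final) was turned over for 30 min at room temperature by 150 nM human 12hLO, pH 7.0 Hepes buffer, after 15 min compound preincubation.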
Active calls of the source: *; ? = inconclusive; / = no result given; [ ] = another dose, or the depositor's remark. Compounds with a hit are over-represented: about 15% of the library has one in this group of screens. Calls come from the whole dose curve; as a rule, active = well fitted curve in the direction sought with a large enough effect; inconclusive = small, poorly fitted or top-dose-only effect, or another doubt; inactive = no such curve, though single readings can be large; an effect the other way counts as inactive or inconclusive. % is set by controls: 0 for no effect and ±100 for the full control effect; potency is the fitted concentration of half-maximal effect.

SMILES | TDP1 cell noCPT | VP16 counter | RORgamma inh | ELG1 DNA repair | DT40 TDP1 CPT | ALOX12 inh
O=C1NC(=O)c2cc(Nc3ccc(F)cc3)c(Nc3ccc(F)cc3)cc21 | / | ? | -9.2% | / | / | 88.7%
COC(=O)C(NC(=O)CCc1c(C)nc2c(c(C)nn2-c2ccccc2)c1C)C(C)C (stereo not drawn) | 16.4µM* | -8.2% | -32.3% | -12.1% | 16.4µM* | 7.8%
CCn1c(SCCOC)nnc1C1CC1 | / | / | / | / | / | -20.2%
O=Nc1c(O)n(Cc2ccccc2)c2ccccc12 | -1.4% | -12.3% | -5.9% | -6.5% | -2.7% | 46.7%
Cc1cc(C)c(C(=O)COC(=O)c2cccc(C)c2C)cc1C | / | / | / | / | / | -10.0%
O=C(Nc1ccncc1)C1CCCN(S(=O)(=O)c2cccc3cccnc23)C1 (stereo not drawn) | 1.64µM* | -21.2% | -22.8% | ? | 1.84µM* | 422.2%
CCN(CC)Cc1cnc2c(C(=O)Nc3ccc(C)cc3Cl)cnn2c1 | / | / | / | / | / | -7.5%
COc1ccc(N2CCN(S(=O)(=O)c3ccc4c(c3)NC(=O)CC(=O)N4)CC2)cc1 | 2.8% | -11.7% | -17.3% | 6.4% | -28.9% | -8.6%
CCN1C(=O)C(CC(=O)NCc2ccccc2)Sc2ncccc21 (stereo not drawn) | / | / | / | / | / | 9.9%
COc1cc(C(=O)NCc2ccco2)c(Br)c(OC)c1OC | 1.0% | 2.8% | 12.9% | 1.2% | 3.1% | -0.2%
CCC(C)NC(=O)COC(=O)c1cc(C)cc(C)c1 (stereo not drawn) | / | / | / | / | / | 4.5%
O=C1CCN(Cc2ccccc2)C=C1c1ccc(Cl)cc1 | ? | / | / | 5.5% | 23.1µM* | -55.5%
CC(/C=C/c1ccc(O)cc1)=N/O | 20.6µM* | -10.4% | ? | 23.1µM* | 14.6µM* | 0.0%
Cc1noc(C)c1S(=O)(=O)N1CCCC(Cc2nncn2CC2CC2)C1 (stereo not drawn) | / | / | / | / | / | 19.1%
Clc1ccc(N/N=C/c2ccccc2)cc1Cl | / | / | / | / | / | 2.24µM*
CC(C)c1nnc(NC(=O)CC[C@H]2NC(=O)c3ccccc3NC2=O)s1 | / | / | / | / | / | -10.3%
C=CCSC1=N/C(=C\C=C\c2ccco2)C(=O)S1 | 18.4µM* | 1.5% | 11.0% | 8.3% | 23.1µM* | ?
COc1ccc(C(CNC(=O)Cc2ccc(-c3ccccc3)cc2)N(C)C)cc1 (stereo not drawn) | 18.4µM* | -3.8% | -10.5% | 0.0% | 20.6µM* | -13.0%
O=C(NCC(F)(F)F)C1CN(Cc2ccccc2)C(=O)N1 (stereo not drawn) | / | / | / | / | / | 50.6%[176 µM]
NC(CSC(c1ccccc1)(c1ccccc1)c1ccc2c(c1)OCO2)C(=O)O (stereo not drawn) | 7.31µM* | / | / | / | ? | 12.6µM*
COc1ccc(CNc2ncnc3c2[nH]c2ccccc23)cc1 | 5.8µM* | 6.31µM* | ? | 2.06µM* | 10.3µM* | 0.0%
CCCNC(=O)NC(=O)COC(=O)c1csc(NCCC(C)C)n1 | / | / | / | / | / | -25.1%
O=C(Nc1ccccc1)Nc1ccccc1Br | ? | -24.0% | ? | ? | 14.6µM* | 11.2µM*
COc1cccc(NC(=S)NC2CC3CCCC(C2)N3CC(C)C)c1 (stereo not drawn) | 16.4µM* | 6.9% | 10µM* | 10.5% | ? | -9.1%
O=[N+]([O-])c1ccc(N/N=C/c2cccc(O)c2O)cc1 | 14.6µM* | -20.5% | 7.8% | 3.5% | ? | ?
SMILES | TDP1 cell noCPT | VP16 counter | RORgamma inh | ELG1 DNA repair | DT40 TDP1 CPT | ALOX12 inh
Cc1cccc(-c2noc(-c3ccc(Br)cc3)n2)c1 | / | / | / | / | / | 14.3%
Cc1ccc(C2Cn3cnc(C(=O)N4CCC(C(=O)NC(C)c5ccccc5)CC4)c3CO2)cc1 (stereo not drawn) | / | / | / | / | / | 11.2%
COc1ccccc1C(=O)NCC(c1ccco1)N1CCc2ccccc21 (stereo not drawn) | 23.1µM* | / | / | -14.3% | 14.6µM* | ?
CCN(CCNC(=O)CC1=C2CCCCC2N(C)C1=O)Cc1ccccc1 (stereo not drawn) | / | / | / | / | / | 4.6%
CCOC1CCOC2(CCN(C(=O)c3ccco3)CC2)C1 (stereo not drawn) | / | / | / | / | / | 37.6%
CCOC(=O)C1CCN(S(=O)(=O)c2ccc(C)cc2)CC1 | -2.4% | 10.2% | 3.3% | -9.4% | -9.6% | 0.2%[57.4 µM]
CCCCn1nnnc1C(c1cc2ccccc2o1)N(C)Cc1ccc(Cl)cc1 (stereo not drawn) | 20.6µM* | / | / | / | ? | 0.0%
COc1cccc(Cn2c(=O)n(-c3cc(C)cc(C)c3)c(=O)c3oc4ccccc4c32)c1 | 16.4µM* | / | / | / | ? | 8.5%
O=c1[nH]c2ccc(Br)cc2o1 | -16.4% | / | / | / | -0.4% | -18.6%
Cc1ccc(S(=O)(=O)NC(=O)c2ccc(-c3ccc(C)c4ccccc34)o2)cc1 | ? | -5.6% | 22.6% | 7.6% | ? | 35.5µM*
CC(C)(C)NC(=O)C(=O)NNC(=O)c1ccco1 | -21.1% | -12.9% | -0.3% | -1.7% | 0.6% | 3.7%
COc1ccc(OC)c(C2CC(c3ccccc3)=NN2C(=S)Nc2ccccc2)c1 (stereo not drawn) | 3.66µM* | -3.9% | -41.7% | 10.8% | 3.66µM* | 29.8%
CN1CCN(C(=O)CN2C(=O)c3cccnc3Oc3ccc(Cl)cc32)CC1 | / | / | / | / | / | -3.5%
Cc1nc(-c2ccc(Cl)cc2)sc1CCNC(=O)Cc1ccc(F)cc1 | 14.6µM* | / | / | / | 16.4µM* | -24.4%
Cc1ccc(NC(=O)CSc2nnc(-c3ccc(Br)cc3)o2)c(C)c1 | -53.2% | / | / | / | ? | -15.7%
N#Cc1cccc(CN2CCCC(c3[nH]ccc3C(N)=O)C2)c1 (stereo not drawn) | / | / | / | / | / | -1.4%
Oc1ccc2ccccc2c1-c1sc(Nc2ccccc2)n[n+]1-c1ccc(F)cc1 | 16.4µM* | -12.9% | -7.4% | 16.2% | ? | ?
CCOC(=O)C1CCN(C(=O)C2CCN(S(=O)(=O)c3ccc4c(c3)CC(C)N4C(C)=O)CC2)CC1 (stereo not drawn) | -25.8% | 1.7% | 9.9% | 10.3µM* | ? | 8.7%
O=S(=O)(NCCCO)c1ccc(Cl)c2ccccc12 | / | / | / | / | / | -0.5%
